# The list is not random: actives were taken first. Their share in the collection is about 7.9%.
# HT1080NT lethal = kills 2HG-producing HT-1080-NT fibrosarcoma cells; HT-1080-NT fibrosarcoma viability, CellTiter-Glo ATP luminescence, 48 h; Potency, µM (doses to about 46.1 µM), actives largely listed as cytotoxic; 360,000 tested, 1.6% active; AID 686970;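 also: NT is the 2HG producing partner of a matched IDH1 knockdown line; nearly all actives have a fitted effect of over 55% in size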
#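 HT-1080-NT fibrosarcoma cells (2HG-overproducing), 750 cells/well in RPMI with 5% FBS, dosed after 2 h and incubated 48 h at 37C. CellTiter-Glo luminescence normalized to DMSO and no-cell wells; concentration-response curves fitted and classed.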
# MCF10A rereplic = DNA re-replication induction in MCF 10a cells; Potency, µM (titrated, usually from 46.1 µM), usual class: activators; 350,000 tested, 2.9% active; MCF 10A DNA re-replication, Hoechst nuclear intensity, 48 h; also: nearly all actives have a fitted effect of over 50% in size
# KB-3-1 cytotox = kills parental KB-3-1 adenocarcinoma cells | KB-3-1 viability, CellTiter-Glo ATP luminescence, 72 h | Potency, µM (highest dose often 46.1 µM), actives largely listed as cytotoxic | 400,000 tested, 1.4% active; also: nearly all actives have a fitted effect of over 60% in size
#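 Parental KB-3-1 adenocarcinoma cells in phenol-red-free DMEM with 10% FBS were pin-treated with compounds at several concentrations, incubated 72 h at 37 °C, and viability read by CellTiter-Glo luminescence; concentration-effect curves were fitted after normalization.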
# SW480 rereplic = induces DNA re-replication in SW480 colon adenocarcinoma cells; Potency, µM (doses to about 46.1 µM), usual class: activators; SW480 DNA re-replication, Hoechst DNA content imaging, 48 h; AID 624297; 340,000 tested, 1.8% active; also: nearly all actives have a fitted effect of over 55% in size
#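 Image-based DNA-content assay: after two days of treatment, nuclei were labelled with the DNA dye Hoechst and imaged, and hits were compounds raising the count of nuclei showing high fluorescence intensity.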
# KB-V1 MDR tox = KB-V1 MDR subline cytotoxicity. 400,000 tested, 3.4% active. Potency, µM (top dose mostly 46.1 µM), usual class: cytotoxic. AID 1347076. KB-V1 MDR cells viability, CellTiter-Glo, 72 h; also: nearly all actives have a fitted effect of over 60% in size
#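 Drug-selected KB-V1 cells, grown in DMEM lacking phenol red with 10% FBS, receive compound titrations; after three days at 37 degrees C, surviving cell ATP is quantified by CellTiter-Glo luminescence and responses normalized and curve-fitted.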
# HT1080 IDH1KD tx = toxicity to HT-1080 IDH1 knockdown cells (counter line). HT-1080 IDH1 knockdown viability, ATP luminescence, 48 h. AID 686971. Potency, µM (top dose mostly 46.1 µM), usual class: cytotoxic. 360,000 tested, 2% active
#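 CellTiter-Glo luminescence after 48 h compound exposure at 37 degrees C of IDH1-knockdown HT-1080 cells in 5% FBS RPMI. %Activity scaled between DMSO wells and cell-free media wells, with curves fitted and assigned curve classes.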
# Numbers stand for hits; - = inactive; ? = inconclusive; . = no result given; [ ] = remark or other dose. Calls follow the shape of the dose curve; as a rule, active = well fitted curve in the direction sought with a large enough effect; inconclusive = small, poorly fitted or top-dose-only effect, or another doubt; inactive = no such curve, though single readings can be large; an effect the other way counts as inactive or inconclusive.
SMILES,HT1080NT lethal,MCF10A rereplic,KB-3-1 cytotox,SW480 rereplic,KB-V1 MDR tox,HT1080 IDH1KD tx
O=c1[nH]cnc2cc(-c3ccccc3)sc12,-,-,16µM,-,6.5µM,-
Cc1ccc2c(CSc3nc4ccccc4c(=O)n3CCCO)cc(=O)oc2c1C,?,?,-,-,-,?
CCOC(=O)c1ccccc1NC(=O)c1cnn(-c2ccc(OC)cc2)c1C1CCN(C(=O)OC(C)(C)C)CC1,.,.,-,.,-,.
Cc1ccccc1OCC(O)Cn1c2ccccc2c2ccccc21 (centres undefined),?,-,-,23µM,21µM,?
Cc1cccc(C2=NN(c3ccc(Br)cc3)[C@@H](C(=O)N3CCOC3=O)[C@@H]2c2ccc(Cl)cc2)c1,-,?,-,8.2µM,-,-
CCc1ccc(OCC(=O)Nc2cccc3c2CCCC3)cc1,-,-,-,7.3µM,-,-
CC(C)(C)c1cc(NCc2ccccn2)n2ncc(-c3ccccc3)c2n1,?,?,-,-,?,21µM
COc1c2c(c3c(c1OC)c(=O)c1ccccc1n3C)OCO2,-,-,-,-,13µM,-
C[C@]12CCC(=O)C=C1CCC1C2CC[C@@]2(C)C1CCC21OCCO1 (some centres undefined),?,21µM,-,-,?,-
CCCCn1c(=NC(=O)c2ccc3c(c2)OCO3)c(C#N)cc2c(=O)n3cccc(C)c3nc21,-,?,?,?,?,-[9.24 µM]
CC1=C(C(=O)OC2CCCCCC2)C(c2c(F)cccc2Cl)CC(=O)N1 (centres undefined),.,.,-,.,-,.
CCc1ccc(/C=C2\SC(=S)N(CCCC(=O)N3CCCC3)C2=O)cc1,-,.,?,.,?,-
C=CCN1C(c2cccc(C(F)(F)F)c2)=CS/C1=C(\C#N)c1nnc(N2CCOCC2)n1-c1ccccc1,-,.,-,.,-,-
CCC1(C)Cc2ccccc2-c2nc(SCC(N)=O)[nH]c(=O)c21 (centres undefined),-,-,-,-,-,-
Cc1c(Cc2ccccc2)sc(/N=C/c2ccc3ccccc3c2)c1C(N)=O,2.9µM,2.9µM,?,1.2µM,0.92µM,2.9µM
O=C(Nc1nc2ccc(SC(F)F)cc2s1)c1ccc(NS(=O)(=O)c2ccc(F)c(F)c2)cc1,?,18µM,-,-,?,?
COC(=O)C1CCN(c2ccc([N+](=O)[O-])cc2[N+](=O)[O-])CC1,-,-,-,-,16µM,-
CCc1ccccc1NC(=O)CN(C)C(=O)CSc1nn(-c2ccccc2)c(=S)s1,-,-,-,?,-,-
CCC(C)n1c(=N)c(C(=O)NCc2ccco2)cc2c(=O)n3cc(C)ccc3nc21 (centres undefined),.,.,-,.,?,.
O=C(NC(c1ccc(F)cc1)c1ccc2ccccc2n1)C1CCN(Cc2cccc(C(F)(F)F)c2)CC1 (centres undefined),6.5µM,.,?,.,?,5.8µM
CC(C)=CC(O)C/C(C)=C/COc1ccc2ccc(=O)oc2c1 (centres undefined),23µM,?,5.8µM,-,13µM,?
OC(c1ccccc1)(c1nc(-c2ccc(Cl)cc2)cs1)C(F)(F)F (centres undefined),16.4µM,.,-,.,-,?
CCc1cc2c3c(c1)C1(C(=O)N3C(C)(C)C=C2C)C(C#N)=C(N)Oc2[nH]c(=O)[nH]c(=O)c21 (centres undefined),23µM,?,?,4.1µM,?,16µM
NC(=O)c1sc2nc(-c3ccccc3)c3c(c2c1N)CCCC3,-,21µM,-,15µM,-,-
COc1cc(C(=O)CCN2CCC(c3ccccc3)C2)cc(OC)c1OC (centres undefined),-,3.7µM,-,?,-,-
SMILES,HT1080NT lethal,MCF10A rereplic,KB-3-1 cytotox,SW480 rereplic,KB-V1 MDR tox,HT1080 IDH1KD tx
CCOC(=O)[C@]12CCCC=C1N(Cc1ccco1)C(=O)[C@H](CC(=O)NCCCOC)C2,-,.,-,.,-,-
CC1CC(=O)N(CC(=O)Nc2ccc(F)cc2F)c2ccccc2S1 (centres undefined),.,.,-,.,?,.
CC1=CC(=O)C=C(C)C1=NOC(=O)/C=C\c1ccccc1,-,?,-,5.8µM,-,-
Cc1nc(-c2cccnc2)sc1C(=O)Nc1ccc(C(F)(F)F)cc1,-,-,-,-,?,-
COc1cc(CN2CCN(C(c3ccccc3)c3ccccc3)CC2)cc(OC)c1OC,-,-,-,-,-,?
O=C(O)c1cccc(S(=O)(=O)Nc2ccccc2Oc2ccccc2)c1,-,.,-,.,-,-
COc1ccc(C2CC(c3ccccc3)=NN2c2ccc(S(N)(=O)=O)cc2)cc1 (centres undefined),?,0.58µM,-,16µM,?,?
COc1cccc(C(=O)NCCCNc2nc3cc(C)cc(C)c3cc2C#N)c1,-,.,-,.,?,-
COc1ccc(C(C(=O)NC2CCCC2)n2c(-c3cccs3)nc3ccccc32)cc1 (centres undefined),-,.,-,.,?,-
C=CCN1N=C(/C=C/c2ccc(OC)cc2)CCC1=O,-,-,-,-,?,-
O=C(Nc1sc2c(c1C(=O)O)CCC2)c1cccs1,-,-,?,-,23µM,-
COc1cccc(CNC(=O)[C@@H]2CCCN2C(=O)[C@@H]2CCCN2C(=O)c2ccc(Cl)cc2)c1,-,.,-,.,?,-
COc1ccc(N(CC(=O)N2CCCCC2)S(=O)(=O)c2c(C)nn(C)c2C)cc1,-,-,-,-,-,-
COc1ccccc1Cc1c(-c2cccc(Cl)c2)nc2ccc(Cl)cn12,?,.,-,.,-,?

# Compound activity deposited in PubChem BioAssay by National Center for Advancing Translational Sciences (NCATS).
